This is an account of results in PubChem BioAssay (NCATS).

For assay [1], the system named is CRL-7250. As to the kind of experiment: Cytotoxic Profiling of Annotated Libraries Using Quantitative High-Throughput Screening (AID 1296008). Also: potency is read from the fitted curve at half-maximal effect. As to max response: % is scaled to controls: 0 for no effect and ±100 for the full control effect. To be noted: Five cell lines viability, CellTiter-Glo ATP luminescence, 48-72 h; max response: active compounds read low. The method, boiled down: (§1)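 Cells exposed to compounds for 48 or 72 hr at 37 degrees Celsius. Viability read as ATP-coupled luminescence with CellTiter-Glo after 10 min at room temperature.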

The test system of assay [2] is HaCat. The description is as above. The following applies: Five cell lines viability, CellTiter-Glo ATP luminescence, 48-72 h; max response: active compounds read low. The method, boiled down:
as §1
(In general: In ATP-based viability assays light output follows the ATP content of the culture.)

Assay [3] concerns KB-3-1. The description is as above. The following applies: Five cell lines viability, CellTiter-Glo ATP luminescence, 48-72 h; max response: active compounds read low. The method, boiled down:
as §1

Assay [4] deals with HACAT. As to the kind of experiment: qHTS assay to identify novel small-molecules to repurpose for Merkel cell carcinoma treatment (AID 1296009). To be noted: MCC and control cell lines, CellTiter-Glo viability, 72 h; at 44.8 µM (top of the series) unless noted. The method in brief:
(§2)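 Dose-response viability screen; 72 hr exposure at 37 degree celsius; CellTiter-Glo added, 10 min room temperature, luminescence read; RLUs scaled between no-cell and DMSO wells.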

The subject of assay [5] is HEK293. The assay is described as follows: Cytotoxic Profiling of Annotated Libraries Using Quantitative High-Throughput Screening (AID 1296008). Also: potency is read from the fitted curve at half-maximal effect. As to max response: % is scaled to controls: 0 for no effect and ±100 for the full control effect. To be noted: Five cell lines viability, CellTiter-Glo ATP luminescence, 48-72 h; max response: active compounds read low. The method in brief:
as §1

Assay [6] has as its system NIH3T3. The description is as above. The following applies: Five cell lines viability, CellTiter-Glo ATP luminescence, 48-72 h; max response: active compounds read low. The method in brief:
as §1

For assay [7], the system named is CRL-7250. As to the kind of experiment: qHTS assay to identify novel small-molecules to repurpose for Merkel cell carcinoma treatment (AID 1296009). To be noted: MCC and control cell lines, CellTiter-Glo viability, 72 h; at 44.8 µM (top of the series) unless noted. The method in brief:
as §2
A general note: Quantitative high-throughput screening tests each substance at several concentrations.

Assay [8] deals with W2. The assay is described as follows: qHTS profiling for inhibitors of Plasmodium falciparum proliferation (AID 504749). Also: potency is read from the fitted curve at half-maximal effect. To be noted: P. falciparum in erythrocytes, SYBR Green DNA, 72 h; series mostly up to 28.7 µM. The method in brief:
(§3)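 Each compound contacts P. falciparum-infected red blood cells for 72 h at 37 C; lysis buffer (Tris, EDTA, saponin, Triton X, SYBR Green I) is added and fluorescence measured next morning; values normalized to controls.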

Assay [9] has as its system TAB165. The assay is described as above. To be noted: P. falciparum in erythrocytes, SYBR Green DNA, 72 h; series mostly up to 28.7 µM. The method, boiled down: as §3

Several values for one entry are separate records, joined by “and”; a condition that tells them apart may be missing. Identical values can stand only once. Inconclusive results are not listed. Unmarked numbers belong to inactive results. Activity calls are given as the source filed them. Calls follow the shape of the dose curve; as a rule, active = well fitted inhibition curve with a large enough effect; inconclusive = small, poorly fitted or top-dose-only effect; inactive = flat fitted curve, though single readings scatter.
Also: nearly all actives have a fitted effect of over 60% in size.

Consider `C[C@](O)(COc1ccc(C#N)cc1)C(=O)Nc1ccc(C#N)c(C(F)(F)F)c1`, for which the max response in assay [1] is -6.61%; in assay [3], -23.6%. The compound was called inactive in assay [2] and in [4].
With `C[N+](C)(C)CC(=O)O`, the max response was -2.82% in assay [5]; 3.56% in assay [2]; -11.7% and 3.15% in assay [3].
Turning to `COc1ccc2c(c1)CN(C)CC2c1ccc(Cl)c(Cl)c1` (centres undefined), the compound was called inactive in assay [1], in [2], in assay [3], in assay [7] and in assay [4]. Also, the max response in assay [6] was -1.98%.
For `CC=C(C)C(=O)O[C@H]1C(C)=C2[C@@H]3OC(=O)[C@@](C)(O)[C@@]3(O)[C@@H](OC(=O)CCC)C[C@](C)(OC(C)=O)[C@@H]2[C@@H]1OC(=O)CCCCCCC`, the figures for the Potency in assay [1], in assay [2] and in assay [6] were 0.148 µM (active), 8.33 µM (active) and 0.0187 µM (active), respectively.
For the compound `COc1ccc(C(=O)c2c(C)n(CCN3CCOCC3)c3cc(I)ccc23)cc1`, the max response in assay [1] was 4.04%. For the same compound, the compound was called inactive in assay [2], in assay [6] and in assay [4].
Turning to `O=[N+]([O-])c1c2ccccc2cc2ccccc12`, the max response in assay [5] was -16%; in assay [2], 3.41%; in [3], -16.7%; in assay [6] it was -10.2%.
In the case of `COCC1(CO)C(=O)C2CCN1CC2` (centres undefined), the max response in assay [1] was -4.01%; in assay [3], 3.43%. Also, the result in assay [2] and in assay [4] was inactive.
Consider `CCN(CC)C(=O)c1ccc(C2=CC3(CCNCC3)Oc3cccc(O)c32)cc1`, for which the max response in assay [1] was 3.09% and -1.02%; in assay [2] it was -0.307%; in [3], 5.76% and 9.58%; in assay [6] it was 0.128%. Moreover, the outcome in assay [2], in [6] and in assay [4] was inactive.
`CC(=O)OCC1=C(C(=O)O)N2C(=O)[C@@H](N)[C@@H]2SC1`: in assay [8], the Potency result is “inactive”. The outcome in assay [1] and in assay [7] was inactive. Further, the max response is -5.82% in assay [2], 0.594% in assay [3] and -7.48% in assay [6].
Consider `Cc1c(N)nc([C@H](CC(N)=O)NC[C@@H](N)C(N)=O)nc1C(=O)N[C@H](C(=O)N[C@@H](C)[C@H](O)[C@@H](C)C(=O)N[C@@H](C(=O)NCCc1nc(-c2nc(C(=O)NCCC[S+](C)C)cs2)cs1)[C@@H](C)O)C(O[C@H]1O[C@H](CO)[C@H](O)[C@@H](O)[C@@H]1O[C@H]1O[C@H](CO)[C@@H](O)[C@H](OC(N)=O)[C@H]1O)c1cnc[nH]1` (some centres undefined), for which the Potency is 10.5 µM (active) in assay [1], 0.526 µM (active) in assay [5] and 1.18 µM (active) in assay [6].
Regarding `O=C(O)CCC1CCC(c2cc(F)ccc2F)(S(=O)(=O)c2ccc(Cl)cc2)CC1` (centres undefined), the outcome in [7] was inactive.
Regarding `COC[C@H]1OC(=O)c2coc3c2[C@@]1(C)C1=C(C3=O)[C@@H]2CC[C@H](O)[C@@]2(C)C[C@@H]1OC(C)=O`, the max response in [2] was -14.2%; in assay [3], -14.9%. The Potency in assay [6] was 16.6 µM (active).
As for `Clc1ccc2ncc(-c3cccc(NC4CNC4)n3)n2c1`, the compound was called inactive in assay [7].
On to `O=S(=O)(c1ccc(Cl)cc1)c1ccc(Cl)cc1`, for which the values for the max response in assay [3] and in [6] were -10.2% and -7.95%, respectively.
On to `Clc1ccccc1CN1CCc2sccc2C1`, for which the call in assay [7] was inactive.
As to `ClC1=C(Cl)[C@]2(Cl)[C@@H]3[C@@H]4C[C@@H]([C@H]5O[C@@H]45)[C@@H]3[C@@]1(Cl)C2(Cl)Cl`, the max response in assay [3] was 13.3%.
As for `O=C(C=Cc1c(C(=O)O)[nH]c2cc(Cl)cc(Cl)c12)Nc1ccccc1`, in [7], the outcome was inactive.
Turning to `Nc1ccc(N=Nc2ccccc2)cc1`, the max response in assay [3] was -15.1%. Besides, the Potency in [6] is 6.86 µM (active).
`COc1nn(CSP(=S)(OC)OC)c(=O)s1`: in assay [5], the Potency was 21.7 µM (active). In assay [2], the call was inactive. For the same compound, the max response in [3] was -23.4%; in assay [6], -0.106%. For the same compound, the outcome in assay [4] was “inactive [at 92 µM]”.
With `CCCN1CCC[C@H](c2cccc(O)c2)C1`, the Potency entry in assay [9] is “inactive”. Also, the Potency in assay [8] is 15.1 µM (active). Moreover, the max response in [3] was 0.305%.
For `O=[N+]([O-])c1cc([N+](=O)[O-])c2ccccc2c1`, the outcome in assay [2] was inactive. The max response in assay [3] was -6.84%; in [6], 4.23%. For the same compound, the outcome in assay [4] was “inactive [at 92 µM]”.
In the case of `CC(=O)Nc1ccc(O)cc1`, in assay [7], the compound was called inactive.
Turning to `CC(C)NC(C)Cc1ccc(I)cc1` (centres undefined), the Potency result in assay [9] is “inactive”. Moreover, the Potency in [8] is 10.7 µM (active). The max response in [3] was 2.96%.
Regarding `COc1ccc(CCN(C)CCCOc2ccc(S(=O)(=O)c3[nH]c4ccccc4c3C(C)C)cc2)cc1OC`, in [7], the outcome was inactive.
For the compound `CCCN(CCC)c1c([N+](=O)[O-])cc(S(N)(=O)=O)cc1[N+](=O)[O-]`, in [2], the Potency is 68.6 µM (active). In assay [3], the max response is -9.77%.
On to `CC=C(C)C(=O)N[C@@H](c1ccccc1)[C@@H](O)C(=O)O[C@H]1C[C@@]2(O)[C@@H](OC(=O)c3ccccc3)[C@@H]3[C@]4(OC(C)=O)CO[C@@H]4C[C@H](O)[C@@]3(C)C(=O)[C@H](OC(C)=O)C(=C1C)C2(C)C`, for which, in [5], the max response is -78.1%. For the same compound, in [3], the Potency is 0.001 µM (active).
For `COC1=CC(C)=C[C@@H](C)[C@@H](O)[C@@H](C)CC(C)=CC=C[C@H](OC)[C@H]([C@@H](C)[C@@H](O)[C@H](C)[C@@]2(O)C[C@@H](O)[C@H](C)[C@@H](C(C)C)O2)OC1=O`, the Potency in [5] is 0.0118 µM (active); in assay [3], 0.0059 µM (active); in assay [6] it was 0.0148 µM (active).
As for `NC(=O)CN1CC(O)CC1=O` (centres undefined), the Potency result in [9] and in [8] was “inactive” in each case. For the same compound, in [3], the max response was 3.82%.
Regarding `Cc1cccc(Nc2nc(N[C@@H]3CCCC[C@H]3N)ncc2C(N)=O)c1`, the call in [7] was inactive.
